For 15 compounds, growth results are on record in PubChem BioAssay (NCI).

Compounds without any hit were thinned out: in the full panel of roughly 83,000, 20% have a hit.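 Method: cells in 96-well plates; compound added at one concentration; 48 h incubation; percent growth measured; values under 10 scored active.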 Values without a mark were called inactive. The source made the active and inactive calls.

Among the test systems are DU-145 prostate; K-562 leukemia; MALME-3M melanoma; MDA-MB-231 breast; RXF 393 renal; SF-268 CNS; SF-295 CNS; SF-539 CNS; UACC-257 melanoma; M14 melanoma.
Common to all, as to assay: NCI-60 one-dose screen, 48 h (100 = growth as untreated, 0 = no growth, -100 = all killed)
Holding throughout (settings): 10 µM unless noted

Consider `O=C1/C(=C/C=C/c2ccco2)SC(=S)N1c1ccccc1`, for which the growth in the experiment on DU-145 prostate was 97.6%; in the experiment with K-562 leukemia, 64.6%; with MALME-3M melanoma it was 15.5%; in the experiment with MDA-MB-231 breast, 80.3%; in the experiment on RXF 393 renal it was -33.5% (active); in the experiment on SF-268 CNS, 108%. Also, the growth in the experiment with SF-295 CNS was 91.3%; with SF-539 CNS, 90.3%; with UACC-257 melanoma, 83.2%; in the experiment on M14 melanoma, 40.7%.

`CNC(=O)c1cc(Oc2ccc3nc(NC(=O)c4cccc(OC(F)(F)F)c4)sc3c2)ccn1`: the growth was 75.4% with DU-145 prostate; 61.8% in the experiment with K-562 leukemia; 76.8% with MALME-3M melanoma; 76.1% in the experiment with MDA-MB-231 breast; -1.69% (active) in the experiment with RXF 393 renal; 81.8% in the experiment with SF-268 CNS. The growth with SF-295 CNS is 77.8%; in the experiment with SF-539 CNS, 63.9%; in the experiment with UACC-257 melanoma, 77.6%; with M14 melanoma it was 93.9%.

For `COc1ccc(OC)c(-c2nc(SCC(=O)c3ccc(Br)cc3)nc(Nc3ccc(S(N)(=O)=O)cc3)c2C#N)c1`, the growth in the experiment with DU-145 prostate is 55.2%; in the experiment on K-562 leukemia it was 22.5%; with MALME-3M melanoma, 50.2%; in the experiment on MDA-MB-231 breast, 63%; with RXF 393 renal, 17.3%; in the experiment with SF-268 CNS, 56.7%. Further, the growth was 33.1% in the experiment with SF-295 CNS, 28.4% in the experiment with SF-539 CNS, 56.9% in the experiment on UACC-257 melanoma and 42.5% with M14 melanoma.

Consider `CCOC(=O)c1c(N)c(C#N)cn1-c1cc(OC)c(OC)c(OC)c1`, for which the growth was 110% in the experiment with DU-145 prostate; 105% in the experiment on K-562 leukemia; 102% with MALME-3M melanoma; 100% in the experiment on MDA-MB-231 breast; 112% in the experiment on RXF 393 renal; 111% with SF-268 CNS. Besides, the growth in the experiment with SF-295 CNS is 99%; in the experiment with SF-539 CNS, 92.6%; in the experiment on UACC-257 melanoma, 111%; with M14 melanoma it was 109%.

Take `CCn1c(SCC(=O)Nc2cccc(C(=O)/C=C/c3ccc(Br)cc3)c2)nc2ccccc2c1=O`: the growth with DU-145 prostate is 104%; with K-562 leukemia it was 77.3%; in the experiment with MALME-3M melanoma, 95.3%; in the experiment with MDA-MB-231 breast, 85.5%; with SF-268 CNS it was 100%; in the experiment on SF-295 CNS, 98.5%. The growth is 91.4% in the experiment on SF-539 CNS and 96.3% with UACC-257 melanoma.

For the compound `C#Cc1ccc(C(=O)NCc2ccc(/C=C/C(=O)c3nccn3C)cc2)cc1`, the growth was 21% in the experiment on DU-145 prostate; 18.8% with K-562 leukemia; 69.5% in the experiment with MALME-3M melanoma; 16.1% with MDA-MB-231 breast; 13.5% in the experiment with SF-268 CNS; 20.7% in the experiment with SF-295 CNS. The growth in the experiment with SF-539 CNS is -17% (active); in the experiment on UACC-257 melanoma it was 67.7%.

On to `CN(C)CCNC(=O)c1ccc(-c2nc3ccc4[nH]ncc4c3c3c2CCC3)cc1`, for which the growth with DU-145 prostate was 5.47% (active); in the experiment with K-562 leukemia it was 11.3%; with MALME-3M melanoma, -0.0162% (active); with MDA-MB-231 breast it was -2.41% (active); in the experiment on SF-268 CNS, -8.73% (active); with SF-295 CNS it was 2.24% (active). Further, the growth was -31.2% (active) in the experiment with SF-539 CNS and 47.7% with UACC-257 melanoma.

As to `CCC(CC)N1C(=O)/C(=c2\sc3n(c2=O)NC2C(N=3)N(CC)C(=O)N2CC)c2ccccc21` (stereo not drawn), the growth in the experiment on DU-145 prostate was 52%; in the experiment with K-562 leukemia, 26%; with MALME-3M melanoma, 65.2%; in the experiment with MDA-MB-231 breast, 53.2%; in the experiment on SF-268 CNS it was 63.4%; in the experiment on SF-295 CNS, 20.3%. Besides, the growth with SF-539 CNS was 25.2%; in the experiment on UACC-257 melanoma, 86.1%.

As for `CC1(C)CC[C@]23CC[C@]4(C)[C@H](CC[C@@H]5[C@@]6(C)CCCN(CO)C(C)(C)[C@@H]6CC[C@]54C)[C@H]2[C@H]1OC3`, the growth was 50.7% in the experiment with DU-145 prostate; 2.86% (active) with K-562 leukemia; 101% with MALME-3M melanoma; 65.9% in the experiment with MDA-MB-231 breast; 97.5% in the experiment on SF-268 CNS; 112% with SF-295 CNS. Also, the growth was 84.6% with SF-539 CNS and 110% with UACC-257 melanoma.

With `CCOP(=O)(OCC)OC[C@]12CCC(C)(C)C=C1[C@H]1CC[C@@H]3[C@@]4(C)CC[C@H](OP(=O)(OCC)OCC)C(C)(C)[C@@H]4CC[C@@]3(C)[C@]1(C)CC2`, the growth was -70.2% (active) in the experiment on DU-145 prostate; 4.74% (active) in the experiment on K-562 leukemia; -12.8% (active) in the experiment with MALME-3M melanoma; -55.2% (active) with MDA-MB-231 breast; -59.7% (active) in the experiment on SF-268 CNS; -66.2% (active) in the experiment on SF-295 CNS. The growth is -84.1% (active) in the experiment with SF-539 CNS and -8.01% (active) with UACC-257 melanoma.

For `COc1ccc(Cn2cc3c(c2-c2cc(OC)c(OC)c(OC)c2)CCc2c(CN4CCOCC4)noc2-3)cc1`, the growth in the experiment on DU-145 prostate was 20%; in the experiment with K-562 leukemia, 12.6%; in the experiment with MALME-3M melanoma it was 43.3%; in the experiment with MDA-MB-231 breast, 31.8%; with SF-268 CNS, 47.7%; in the experiment on SF-295 CNS it was 13.3%. Besides, the figures for the growth in the experiment with SF-539 CNS and in the experiment with UACC-257 melanoma were 3.49% (active) and 73.4%, respectively.

`CS(=O)(=O)Nc1cc(-c2ccc3ncc(C#N)c(NCc4cccc(F)c4)c3c2)cnc1Cl`: the growth in the experiment with DU-145 prostate was 17.8%; with K-562 leukemia, 14.1%; in the experiment with MALME-3M melanoma, -35.7% (active); with MDA-MB-231 breast, 0.274% (active); in the experiment with SF-268 CNS, 3.62% (active); with SF-295 CNS, -21.9% (active). The figures for the growth in the experiment on SF-539 CNS and in the experiment on UACC-257 melanoma were -26.4% (active) and 1.5% (active), respectively.

Turning to `COc1cccc(/C=C(/C)c2ccc3cccc(OC)c3[o+]2)c1O`, the growth in the experiment with DU-145 prostate was 107%; with K-562 leukemia it was 97.2%; with MALME-3M melanoma, 105%; in the experiment on MDA-MB-231 breast, 89.8%; in the experiment with SF-268 CNS, 95.3%; in the experiment with SF-295 CNS, 101%. In addition, the growth in the experiment on SF-539 CNS was 103%; with UACC-257 melanoma it was 110%.

For `O=C(O)c1ccc(-n2cc(CNc3cc(F)c(F)c(F)c3)c(-c3cccc(F)c3)n2)cc1`, the growth was 101% with DU-145 prostate; 84.3% in the experiment with K-562 leukemia; 67.2% in the experiment on MALME-3M melanoma; 94.4% in the experiment on MDA-MB-231 breast; 106% with SF-268 CNS; 37.1% with SF-295 CNS. Moreover, the growth in the experiment with SF-539 CNS is 97.1%; in the experiment with UACC-257 melanoma, 95.1%.

For the compound `NC(N)=Nc1ccc(Oc2cccc(NC(N)=Nc3ccc(Cl)c(C(F)(F)F)c3)c2)cn1`, the growth in the experiment on DU-145 prostate was 63.7%; with K-562 leukemia, 19.7%; with MALME-3M melanoma it was 57.9%; in the experiment with MDA-MB-231 breast, 43.8%; in the experiment with SF-268 CNS, 19.6%; in the experiment on SF-295 CNS, 40.7%. Besides, the growth was 36.6% with SF-539 CNS and 61.2% with UACC-257 melanoma.
